The list is not random: actives were taken first. Their share in the collection is about 2.4%.
WRN helicase inh: qHTS for Inhibitors of WRN Helicase; Bifunctional 3'-5' exonuclease/ATP-dependent helicase WRN (Homo sapiens), Q14191; WRN helicase unwinding, fluorescent forked duplex, kinetic; Potency, µM (highest dose often 114 µM), actives largely listed as inhibitors; 0.46% of 360,000 active; also: nearly all actives have a fitted effect of over 55% in size
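Screening of the MLSMR collection measured strand separation of a quenched forked DNA duplex (100 nM) by 20 nM WRN with 2 mM ATP, all final. Compounds were preincubated with enzyme 15 min at room temperature.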
FEN1 inh: qHTS Assay for the Inhibitors of Human Flap endonuclease 1 (FEN1). 0.35% of 390,000 active. P39748. AID 588795, 2011. Potency, µM (titrated, usually from 114 µM), most hits filed as inhibitors. Recombinant FEN1 flap cleavage, fluorescence, 15 min; also: nearly all actives have a fitted effect of over 65% in size
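FEN1 at 10 nM preincubated with compounds 15 min at room temperature, then flap DNA substrate added at 50 nM final. Signal read at 0 and 15 min; concentration-response fitted with four-parameter Hill equation.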
Pol eta inh-1: qHTS for Inhibitors of Polymerase Eta; DNA polymerase eta (Homo sapiens), Q9Y253; recombinant Pol eta, fluorescent DNA replication assay; Potency, µM (series often up to 114 µM), hits mostly inhibitors; 1.2% of 390,000 active; AID 588591, 2011
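Pol eta at 10 nM preincubated with compounds 15 min at room temperature; reaction started with fluorescent substrate (50 nM final) and read kinetically at 0 and 10 min.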
POLB inh: qHTS Assay for Inhibitors of DNA Polymerase Beta. Potency, µM (highest dose often 114 µM), actives largely listed as inhibitors. Pol beta primer extension/strand displacement, fluorescence kinetic. P06746. 1.3% of 340,000 active
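Pol beta (10 nM) was preincubated with compound for 15 min at room temperature. The reaction was then started with 50 nM substrate and read immediately and after a further 10 min at room temperature.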
Pol kappa inh-1: qHTS for Inhibitors of Polymerase Kappa | DNA polymerase kappa (Homo sapiens), Q9UBT6 | purified Pol kappa, fluorescent DNA synthesis assay, 10 min | Potency, µM (series often up to 107 µM), hits mostly inhibitors | 0.53% of 400,000 active | AID 588579, 2011
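Kinetic fluorescence screen: compound preincubated 15 min RT with 10 nM enzyme; 50 nM substrate (final) initiates; reads at 0/10 min.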
Pol iota inh: qHTS for Inhibitors of Polymerase Iota; Pol iota fluorescent replication assay, 10 min; DNA polymerase iota (Homo sapiens), Q9UNA4; Potency, µM (top dose mostly 115 µM), hits mostly inhibitors; 1% of 390,000 active
Target sequence (Q9UNA4 whole entry, looked up): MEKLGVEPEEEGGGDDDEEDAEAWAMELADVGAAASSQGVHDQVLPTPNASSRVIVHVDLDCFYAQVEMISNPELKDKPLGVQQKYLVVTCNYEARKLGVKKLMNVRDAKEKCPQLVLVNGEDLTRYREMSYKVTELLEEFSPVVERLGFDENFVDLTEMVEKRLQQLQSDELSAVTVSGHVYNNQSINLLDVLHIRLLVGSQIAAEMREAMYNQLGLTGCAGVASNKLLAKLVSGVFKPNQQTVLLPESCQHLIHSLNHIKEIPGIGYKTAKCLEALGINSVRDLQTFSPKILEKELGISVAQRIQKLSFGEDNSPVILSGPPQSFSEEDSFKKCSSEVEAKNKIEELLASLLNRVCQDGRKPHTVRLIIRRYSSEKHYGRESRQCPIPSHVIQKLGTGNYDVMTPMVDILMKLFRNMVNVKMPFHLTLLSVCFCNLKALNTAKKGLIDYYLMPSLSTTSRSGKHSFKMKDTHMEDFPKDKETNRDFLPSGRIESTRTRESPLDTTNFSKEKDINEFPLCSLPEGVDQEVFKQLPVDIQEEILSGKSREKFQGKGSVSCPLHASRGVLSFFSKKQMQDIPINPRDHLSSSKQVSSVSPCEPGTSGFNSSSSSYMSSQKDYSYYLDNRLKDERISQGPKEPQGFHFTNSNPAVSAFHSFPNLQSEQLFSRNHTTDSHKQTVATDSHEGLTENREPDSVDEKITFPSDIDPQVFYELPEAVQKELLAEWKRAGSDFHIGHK
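Fluorescent replication assay read twice, at 0 min and 10 min after adding 50 nM (final) substrate. Enzyme (10 nM) and compounds were first incubated 15 min at room temperature; enzyme-free buffer wells were negative controls.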
Pol kappa inh-2: qHTS for Inhibitors of Polymerase Kappa: Confirmatory Assay for Cherry-picked Compounds. shares compounds with Pol eta inh-1. purified Pol-kappa, fluorescent strand-displacement substrate. Potency, µM, hits mostly inhibitors. 76% of 920 active. AID 720501, 2013
Pol eta inh-2: qHTS for Inhibitors of Polymerase Eta: Confirmatory Assay for Cherry-picked Compounds; AID 720502, 2013; 64% of 2,600 active; Potency, µM, hits mostly inhibitors; Pol eta primer extension, TAMRA/BHQ fluorescence, 10 min; shares compounds with Pol eta inh-1
Of the large screens only hits and unclear results are named; the others gave an inactive call (follow-up assays come after a bar, where shown). Calls follow the shape of the dose curve; as a rule, active = well fitted curve in the direction sought with a large enough effect; inconclusive = small, poorly fitted or top-dose-only effect, or another doubt; inactive = no such curve, though single readings can be large; an effect the other way counts as inactive or inconclusive.

CCOC(=O)Cc1ccc(NS(=O)(=O)c2ccc(SC)cc2)cc1	none
O=C(COc1cc2oc(=O)cc(-c3ccccc3)c2cc1Cl)NC(Cc1c[nH]c2ccc(O)cc12)C(=O)O (centres undefined)	FEN1 inh inconclusive, Pol eta inh-1 50.1µM, POLB inh inconclusive, Pol iota inh inconclusive | Pol eta inh-2 inconclusive
COCC(C)NC(C(=O)Nc1ccc(C)c(Cl)c1)c1ccccc1 (centres undefined)	none
COc1ccc(N=C2NC(=O)/C(=C\C=C\c3ccco3)S2)cc1	WRN helicase inh 22.4µM, FEN1 inh inconclusive, Pol eta inh-1 39.8µM, POLB inh 10µM, Pol kappa inh-1 inconclusive, Pol iota inh inconclusive | Pol eta inh-2 inconclusive
CC(C)c1ccc(NS(=O)(=O)c2ccc3[nH]cc(C(=O)NCC4CCCO4)c(=O)c3c2)cc1 (centres undefined)	Pol eta inh-1 89µM, POLB inh 32µM, Pol iota inh 79µM (no result: WRN helicase inh) | Pol kappa inh-2 38 | Pol eta inh-2 inconclusive
COc1cccc(-c2cc(C(=O)Nc3cccnc3)no2)c1	none
CC(=O)c1ccc(S(=O)(=O)Nc2ccc(-c3ccc4nnc(C)n4n3)cc2)cc1	Pol eta inh-1 20µM, POLB inh 28µM, Pol kappa inh-1 inconclusive | Pol eta inh-2 inconclusive
CCOC(=O)c1ccc2c(c1)C1C=CCC1C(C(=O)OCC)N2 (centres undefined)	FEN1 inh inconclusive, Pol eta inh-1 inconclusive, POLB inh inconclusive, Pol iota inh inconclusive
CCNc1nc(NCC)n2c(SCC(=O)Nc3ccc(F)cc3)nnc2n1	WRN helicase inh inconclusive, Pol eta inh-1 14µM, Pol kappa inh-1 inconclusive, Pol iota inh 20µM (no result: POLB inh) | Pol kappa inh-2 60 | Pol eta inh-2 67
O=C(CSc1nnc(-c2cnccn2)n1Cc1ccco1)c1ccccc1	none
Cc1ccc(C2C(/C=C3/SC(=S)NC3=O)=C(c3cccs3)Oc3ccccc32)cc1 (centres undefined)	WRN helicase inh 79µM, FEN1 inh inconclusive, Pol eta inh-1 71µM, POLB inh 32µM, Pol kappa inh-1 inconclusive, Pol iota inh inconclusive | Pol kappa inh-2 inconclusive | Pol eta inh-2 inconclusive
O=C(N/N=C/C=C/c1cccc([N+](=O)[O-])c1)C(O)c1ccccc1 (centres undefined)	none
CCOc1ccc(C(=O)N/N=C/c2ccc(-c3ccc(S(=O)(=O)Nc4ncccn4)cc3)o2)cc1	WRN helicase inh inconclusive, FEN1 inh inconclusive, Pol eta inh-1 22.4µM, Pol kappa inh-1 inconclusive, Pol iota inh 17.8µM | Pol kappa inh-2 23.8 | Pol eta inh-2 inconclusive
COc1cc(Cl)cc(C2NC(=O)NC(C)=C2C(C)=O)c1OCC(=O)O (centres undefined)	Pol eta inh-1 25.1µM, POLB inh 15.8µM, Pol kappa inh-1 inconclusive, Pol iota inh inconclusive | Pol eta inh-2 inconclusive
Oc1ccc(NCc2ccccc2OCc2ccccc2Cl)cc1	FEN1 inh inconclusive, Pol iota inh inconclusive (no result: WRN helicase inh, Pol eta inh-1) | Pol eta inh-2 inconclusive
O=C(NCC1CCN(Cc2cccc(Cl)c2)CC1)c1cc2ccc3cccnc3c2[nH]1	none (no result: WRN helicase inh)
C[C@@H]1CN([C@@H](C)CO)C(=O)CCCn2nncc2CO[C@H]1CN(C)C	none (no result: FEN1 inh, POLB inh, Pol kappa inh-1, Pol iota inh)
COc1ccc(Cl)cc1NC(=O)COC(=O)CNC(=O)C1CCCCC1	none (no result: POLB inh)
COc1cc2nc(N3CCN(c4cc(C)ccc4C)CC3)nc(N)c2cc1OC	POLB inh inconclusive, Pol iota inh inconclusive
Cc1ccccc1C(=O)N1CCC(C(=O)N2CCN(c3ncccn3)CC2)CC1	none (no result: POLB inh)
CC(=O)Nc1ccc(S(=O)(=O)N2CCN(c3cc4c(cc3[N+](=O)[O-])n(C)c(=O)n4C)CC2)cc1	none
Cc1cc(Cl)ccc1Oc1ccc(C(N)=O)cc1[N+](=O)[O-]	POLB inh inconclusive
C#Cc1ccc([C@H]2C=C(C(=O)OCC=C)O[C@@H](OCCCCO)C2)cc1	Pol eta inh-1 31.6µM, Pol kappa inh-1 inconclusive, Pol iota inh 56.2µM (no result: POLB inh) | Pol eta inh-2 67.5
COc1ccc(N2CCN(C(=O)c3cc4c(s3)-c3c(C)cccc3OC4)CC2)cc1	none (no result: WRN helicase inh)
O=C(O)c1ccc(COc2c(F)c(F)c(F)c(F)c2F)o1	Pol eta inh-1 22.4µM, POLB inh 39.8µM, Pol kappa inh-1 inconclusive, Pol iota inh 22.4µM | Pol eta inh-2 75.7
Cc1ccccc1N1C(S)=C(C#N)C(=O)NC1c1ccco1 (centres undefined)	Pol eta inh-1 28.2µM, POLB inh 28.2µM, Pol iota inh 22.4µM | Pol eta inh-2 inconclusive
COc1ccc(N2Cc3cccc(C(=O)Nc4cc(C)cc(C)c4)c3C2=O)cc1	Pol eta inh-1 79.4µM, POLB inh 10µM, Pol kappa inh-1 inconclusive, Pol iota inh 70.8µM (no result: WRN helicase inh) | Pol kappa inh-2 42.3 | Pol eta inh-2 inconclusive
COc1ccc(NC(=O)N(C)C[C@H]2Oc3ccc(NC(=O)Nc4c(C)noc4C)cc3C(=O)N([C@H](C)CO)C[C@H]2C)cc1	none (no result: POLB inh)
CN(C1CCCCC1)S(=O)(=O)c1ccc(NC(=O)c2ccc(Br)o2)cc1	none
CC(=O)Nc1ccc2c(O)cc(S(=O)(=O)O)cc2c1	FEN1 inh inconclusive, Pol eta inh-1 31.6µM, Pol kappa inh-1 inconclusive, Pol iota inh 20µM (no result: POLB inh) | Pol kappa inh-2 inconclusive | Pol eta inh-2 inconclusive
Cc1c(Cl)cnc(NC(=O)COC(=O)[C@H](C)NC(=O)c2ccccc2)c1Cl	Pol eta inh-1 50µM, Pol iota inh inconclusive (no result: POLB inh) | Pol kappa inh-2 inconclusive | Pol eta inh-2 inconclusive
O=C(NN1C(=O)C2CC=C(Cl)CC2C1=O)c1ccncc1 (centres undefined)	WRN helicase inh inconclusive, Pol eta inh-1 10µM, POLB inh 3.16µM, Pol kappa inh-1 50.1µM, Pol iota inh 39.8µM | Pol eta inh-2 60.1
N#Cc1c(N)n(-c2cccc(C(=O)O)c2)c2nc3ccccc3nc12	Pol eta inh-1 39.8µM | Pol eta inh-2 53.6
CN(C)c1ccc(/C=C/c2cc[n+](C)c3ccc4ccccc4c23)cc1	FEN1 inh inconclusive (no result: WRN helicase inh, Pol eta inh-1, POLB inh)
COC(=O)c1cc(Cl)ccc1NC(=O)CSc1ncc(S(=O)(=O)c2ccc(Br)cc2)c(=O)[nH]1	FEN1 inh inconclusive, Pol eta inh-1 89.1µM, POLB inh 44.7µM, Pol kappa inh-1 inconclusive, Pol iota inh inconclusive (no result: WRN helicase inh) | Pol kappa inh-2 42.3 | Pol eta inh-2 inconclusive
CC(/C=C/c1ccco1)=N/NC(=O)c1ccccc1Cl	Pol eta inh-1 inconclusive
